Screens deposited in PubChem BioAssay by National Center for Advancing Translational Sciences (NCATS).
KB-3-1 cytotox – KB-3-1 parental cell cytotoxicity. KB-3-1 viability, CellTiter-Glo ATP luminescence, 72 h. Potency, µM (top dose mostly 46.1 µM), most hits filed as cytotoxic. 400,000 tested, 1.4% active. AID 1347075; note: potency is the fitted concentration of half-maximal effect; nearly all actives have a fitted effect of over 60% in size
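Parental KB-3-1 adenocarcinoma cells in phenol-red-free DMEM with 10% FBS were pin-treated with compounds at several concentrations, incubated 72 h at 37 °C, and viability read by CellTiter-Glo luminescence; concentration-effect curves were fitted after normalization.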
PI4K2A inh – blocks human PI4K2A kinase activity. purified PI4K2A, ADP-Glo luminescence, 1 h; active compounds read low. activity change, negative = inhibition, % at 76.9 µM. 420,000 tested, 0.13% active. Q9BTU6; in the data active = activity change below about -50%; inconclusive = mostly about -30% to -49%;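 note: -100% = wells without enzyme as full effect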
Target sequence (Q9BTU6 whole entry, looked up): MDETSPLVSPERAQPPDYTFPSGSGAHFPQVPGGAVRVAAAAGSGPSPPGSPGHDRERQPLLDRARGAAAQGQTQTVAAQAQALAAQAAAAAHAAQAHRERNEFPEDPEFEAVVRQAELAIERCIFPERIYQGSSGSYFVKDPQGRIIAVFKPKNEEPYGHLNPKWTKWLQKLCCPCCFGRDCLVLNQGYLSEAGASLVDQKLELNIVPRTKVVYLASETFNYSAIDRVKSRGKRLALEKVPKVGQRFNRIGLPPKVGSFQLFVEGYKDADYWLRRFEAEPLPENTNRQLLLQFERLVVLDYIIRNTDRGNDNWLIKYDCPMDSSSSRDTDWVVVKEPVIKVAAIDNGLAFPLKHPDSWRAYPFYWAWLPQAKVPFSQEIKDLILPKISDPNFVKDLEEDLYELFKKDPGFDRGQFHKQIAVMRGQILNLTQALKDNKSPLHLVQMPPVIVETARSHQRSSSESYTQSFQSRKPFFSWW
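ADP-Glo luminescence measured ADP generated by PI4K2A enzyme (4 ug/mL before mixing) with 1.2 mM PI substrate (pre-mix) and 300 microM ATP (pre-mix). Tris pH7.5 buffer with MgCl2, Triton X-100; 1 h reaction at ambient temperature.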
A549 viability – kills or reduces viability of A549 cells in Nrf2 counter-screen | 390,000 tested, 0.16% active | A549 ARE-Fluc cells, CellTiter-Fluor viability, 18-24 h | Potency, µM (doses to about 46 µM), for inactives: top-dose activity change, negative = cytotoxicity, hits mostly inhibitors; note: potency is the fitted concentration of half-maximal effect
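A549 ARE_Fluc cells in 5% FBS OPTI-MEM were exposed to compounds in concentration-response for 18-24 h at 37 deg C. Viability was read by CellTiter-Fluor fluorescence (Ex 405/Em 525) after 30 min, before the luciferase read.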
Giardia killer – kills Giardia lamblia. Giardia lamblia trophozoite viability. activity change, % at 7.66 µM, hits read low. 340,000 tested, 0.15% active. AID 540267; in the data active = activity change below about -80%; inconclusive = between about -30% and that limit;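 note: parasites exposed to compound for two days anaerobically before the ATP read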
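Trophozoites 100 cells/well + cpd; 48 hrs, 37 deg C, anaerobic. ATPLite 1-Step added, 15-30 min RT, luminescence read (ATP-based viability).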
KB-V1 MDR tox – KB-V1 MDR subline cytotoxicity; 400,000 tested, 3.4% active; KB-V1 MDR cells viability, CellTiter-Glo, 72 h; Potency, µM (series often up to 46.1 µM), most hits filed as cytotoxic; note: potency is the fitted concentration of half-maximal effect; nearly all actives have a fitted effect of over 60% in size
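Cells of the MDR subline KB-V1 are plated, dosed with compound at multiple concentrations, and incubated 72 h at 37 degrees C; CellTiter-Glo is then added and luminescence read after 10 min.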
Nrf2 block – inhibitors of Nrf2 signaling; Potency, µM (titrated, usually from 46 µM), for inactives: top-dose activity change, negative = inhibition, most hits filed as inhibitors; 360,000 tested, 2.1% active; A549 ARE-Fluc reporter, luciferase luminescence, 18-24 h; note: potency is the fitted concentration of half-maximal effect; nearly all actives have a fitted effect of over 60% in size
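Cells were seeded and rested 2 h, then exposed to compounds for 18-24 h. CellTiter-Fluor was read first as a viability measure. BugLite was added 15 min before the final luminescent read of ARE-luciferase activity in A549 cells.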
* = called active by the depositor; i = inactive; u = inconclusive; x = no result given. Most compounds without a hit are left out; they make up all but 5.7% or so of the library. Unless noted, calls come from the whole dose curve; as a rule, active = well fitted curve in the direction sought with a large enough effect; inconclusive = small, poorly fitted or top-dose-only effect, or another doubt; inactive = no such curve, though single readings can be large; an effect the other way counts as inactive or inconclusive. Unless noted, % is set by controls: 0 for no effect and ±100 for the full control effect.

SMILES	KB-3-1 cytotox	PI4K2A inh	A549 viability	Giardia killer	KB-V1 MDR tox	Nrf2 block
CCOC(=O)NC[C@@]1(C(=O)OC)CC(=O)N(C)[C@@H]1c1ccccc1	x	-2	x	x	x	x
O=C(CC1C=CCC1)OCCN1CCN(C2CN(Cc3cn(Cc4ccccc4Cl)nn3)S(=O)(=O)C2)CC1 (centres undefined)	x	-2	x	x	x	x
COC(=O)C[C@H]1CC[C@@H]2[C@@H](COc3ccc(NC(=O)Nc4cccc(C)c4)cc3C(=O)N2C)O1	x	-5	x	x	x	x
Cc1ccc(-n2c(Cc3cccs3)nnc2SCc2ccc(C#N)cc2)cc1	x	-1	x	x	x	x
Cc1ccc(-c2cc(-c3nnc(SCC(=O)Nc4ccccc4-c4ccccc4)n3N)[nH]n2)cc1	x	6	x	x	x	x
Cc1cc(C(=O)N/N=C/c2ccc([N+](=O)[O-])cc2)c2ccccc2n1	5.8µM*	-1	8%	2	i	-28%
CNC(=O)COC(=O)c1[nH]c(C)c(C(C)=O)c1C	i	6	1%	5	i	1%
CC(C)(C)n1ncc(Oc2ccccc2[N+](=O)[O-])c(Cl)c1=O	i	1	2%	-1	18µM*	-3%
CC1CN(S(=O)(=O)c2cccc(C(=O)Nc3ccccc3N3CCCCC3)c2)CC(C)O1 (centres undefined)	u	-2	u	-8	u	16µM*
O=c1c2ccccc2nc(-c2ccco2)n1CCCn1ccnc1	i	7	4%	-8	8.2µM*	x
CCCCCc1c(C)nc(Nc2ccc(F)cc2)[nH]c1=O	i	1	-18%	0	u	u
CCOC(=O)c1c(C)[nH]c(C)c1S(=O)(=O)NCCN1CCN(c2cc(Cl)ccc2C)CC1	16µM*	-2	-6%	-6	u	u
COc1ccccc1/C=C/c1nc2ccccc2n1C(C)C	i	-2	1%	x	i	u
CCCC(=O)NC(c1ccc(Cl)cc1)c1ccc2cccnc2c1O (centres undefined)	u	6	-16%	-17	u	u
O=[S+]([O-])(c1cc2ccccc2o1)N1CCN([S+](=O)([O-])c2c(F)cccc2F)CC1	x	x	-3%	x	x	-11%
O=C(NCc1cccs1)C1CCC(CNS(=O)(=O)c2cccc3cccnc23)CC1 (centres undefined)	x	-3	x	x	x	x
Cc1ccc(NC(=O)c2ccc(-c3nn(C)c(=O)c4ccccc34)cc2)c(C)c1	i	10	0%	2	i	u
CN1[C@@H](Cc2ccccc2)COc2cc(N3CCCC3)ccc2S1(=O)=O	x	-1	x	x	x	x
O=S1(=O)c2ccc(N3CCCC3)cc2Oc2ccccc2CN1Cc1cn(Cc2ccc(F)cc2)nn1	x	1	x	x	x	x
COC(=O)c1ccccc1NC(=O)C1CC(=O)N(c2ccc(C)c(C)c2)C1 (centres undefined)	i	2	-5%	5	21µM*	u
CC(=O)c1ccc(N2CCN(C(=O)Nc3ccc(Cl)cc3)CC2)cc1	i	-3	-7%	5	u	16µM*
CCOc1ccccc1OCCCC(=O)Nc1ccc(Cl)c(S(=O)(=O)N2CCOCC2)c1	i	-1	-12%	2	i	16µM*
CN(Cc1ccco1)C(=O)c1cccc(S(=O)(=O)N2CCN(Cc3ccccc3)CC2)c1	i	-2	x	x	i	x
COc1cc(Cl)c(C)cc1NC(=O)CN1CCN(C(=O)C2CC2)CC1	i	2	u	29	21µM*	-3%
Nc1nc2ccccc2n1/N=C/c1ccc([N+](=O)[O-])s1	i	-1	u	u	u	15µM*
SMILES	KB-3-1 cytotox	PI4K2A inh	A549 viability	Giardia killer	KB-V1 MDR tox	Nrf2 block
COc1ccc(-n2nnnc2S(=O)(=O)CC(=O)N2CCCCC2)cc1	21µM*	57	u	3	u	26µM*
COc1ccc(C(=O)c2ccccc2C(=O)c2ccccc2)cc1	i	-2	-1%	22	18µM*	-8%
CN(C)c1ccc2nc3ccc(=[N+](C)C)cc-3sc2c1	u	u	u	-2	u	12µM*
COc1ccccc1N1CCN(C(=O)c2[nH]c(C(F)(F)F)nc2-c2ccccc2)CC1	5.8µM*	-1	x	x	u	x
Cc1c(/C=N\NC(=O)c2csc3ccccc23)cnn1C	u	2	-10%	13	u	6%
COc1cccc(N2CCN(Cc3nc4ccccc4c(=O)[nH]3)CC2)c1	i	0	19%	-4	i	x
COc1cc(NC(=S)N2CCN(c3ccccn3)CC2)c(OC)cc1Cl	i	-4	13%	-28	18µM*	1%
O=C(NC(=C(Cl)Cl)S(=O)(=O)c1ccc(Cl)cc1)c1ccccc1	i	-4	u	-3	u	u
c1ccc(-c2cn(-c3ccccc3)c3ncnc(NCCCN4CCOCC4)c23)cc1	i	2	-4%	-4	i	-10%
COc1ccc(Cl)cc1NS(=O)(=O)c1cccc(C(=O)NC2CC2)c1	i	2	9%	-1	18µM*	-12%
CC(=O)c1cccc(NC(=O)Cn2c(=O)c(CNc3ccc(C)cc3)cc3cc4c(cc32)OCCO4)c1	i	-9	0%	x	i	10%
O=c1c2ccccc2nc(SCc2ccc([N+](=O)[O-])cc2)n1CCCO	i	76	-2%	13	2.9µM*	u
CCCCC#Cc1nc(NC)c2ncn([C@@H]3O[C@H](CO)[C@@H](O)[C@H]3O)c2n1	x	-6	x	x	x	x
O=C(CN1CCN(c2ccccn2)CC1)N1c2ccccc2CCc2ccccc21	i	5	-7%	0	5.8µM*	-6%
CN(c1ccccc1)c1nc(N)c(C#N)c(CC#N)c1C#N	15µM*	-5	0%	-22	7.3µM*	2%
CC1(C)OC2CC3C4CCC5=CC(=O)CCC5(C)C4(F)C(O)CC3(C)C2(C(=O)CO)O1 (centres undefined)	i	1	-7%	-1	i	0.0052µM*
CCOC(=O)c1sc2nc(N3CCOCC3)c3c(c2c1N)CCCC3	i	10	1%	7	i	-10%
